The results in this text go back to PubChem BioAssay (EPA / NIEHS).

Values joined by “and” are separate entries in the source; they are usually repeats but may differ in a detail not shown here. Equal values may be shown once. Results filed as inconclusive are left out. A structure can be active in one record and inactive in another. Active and inactive are the calls of the source. How the source made its calls, unless noted: active means hit-call score of the fitted dose curve at least 0.9, where 1 is the maximum; inactive means score below 0.9.

Experiment [1] is described as follows: CCTE_Shafer_MEA_acute_network_burst_percentage: CCTE's Neural Acute Assay for Percentage of Network Bursts, Shafer Lab (AID 2284022).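 Further: curves fitted for loss so actives lower network burst percentage.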 In a few lines: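 Readout is the fraction of spikes falling in network bursts, expressed as per-well percent change from a 40-min pre-exposure baseline. Primary rat cortical neurons on MEA were exposed to 0.03-40 uM compound on DIV 13 or 15 and recorded for 40 min at 37 C.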

A short description of experiment [2]: CCTE_Shafer_MEA_acute_cross_correlation_area: CCTE's Neural Acute Assay for Area of Cross Correlation, Shafer Lab (AID 2284024).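 Further: area under pooled inter-electrode spike cross-correlation near zero lag as percent change from own baseline; curves fitted for loss of cross-correlation area so actives lower synchrony.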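 On outcome: rat primary cortical neuron networks on 48-well MEA at DIV 13 or 15 with 40 min exposure.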 In a few lines:
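Plates equilibrated 20 min at 37 C, then 40 min baseline was recorded, compound was added (0.03-40 uM), and a further 40 min was recorded. Wells needed ≥10 active electrodes (≥5 spikes/min) on exposure day.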

A short description of experiment [3]: CCTE_Shafer_MEA_acute_cross_correlation_HWHM: CCTE's Neural Acute Assay for Cross Correlation at Half Width at Half Maximum, Shafer Lab (AID 2284026).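 Further: percent change per well from pre-dose baseline in spike cross-correlogram half width; hits are a decrease in cross-correlogram half width relative to DMSO.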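 On outcome: spontaneous network firing of rat primary cortical neurons on multiwell microelectrode arrays.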 In a few lines: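 Rat cortical neuron cultures on microelectrode arrays were equilibrated 20 min at 37 C, recorded 40 min at baseline, then 40 min after compound addition (0.03-40 uM, ≥3 wells). Spikes were detected at 8x rms noise after 300-5000 Hz band-pass filtering.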

Experiment [4] is described as follows: CCTE_Shafer_MEA_acute_synchrony_index: CCTE's Neural Acute Assay for Synchrony, Shafer Lab (AID 2284027).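 Further: network synchrony index of spontaneous spiking in primary rat cortical neurons on MEAs; fitted for loss of signal so actives lower synchrony relative to DMSO.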 The essentials: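 Primary rat cortical neurons on 16-electrode MEA wells were recorded 40 min at baseline (DIV 13 or 15) and 40 min after compound (0.03-40 uM) at 37 C. Synchrony index (0-1) expressed as percent change from baseline, versus DMSO.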
A short description of experiment [5]: CCTE_Deisenroth_AIME_384WELL_CTox_Active: Cytotoxicity Assessment (CTOX) in CCTE's 384-well Estrogen Receptor Transactivation Assay with AIME metabolic competence (metabolism positive), Deisenroth Lab (AID 2284037; active means hit-call score of the fitted dose curve at least 0.9, where 1 is the maximum;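 further: chemicals first conditioned 2 h by alginate-bound induced rat liver S9 before cells; activity means signal loss indicating cell death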). In a few lines:
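Cytotoxicity in VM7Luc4E2 breast cells, 24 hour, measured as protease-substrate fluorescence loss, after 2-hour metabolic conditioning with induced rat hepatic S9 in alginate microspheres. Concentrations 0.002 - 200 uM, 10 points, bidirectional fitting.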

The nature of experiment [6]: CCTE_Deisenroth_AIME_384WELL_CTox_Inactive: Cytotoxicity Assessment (CTOX) in CCTE's 384-well Estrogen Receptor Transactivation Assay without AIME metabolic competence (metabolism negative), Deisenroth Lab (AID 2284039; active means hit-call score of the fitted dose curve at least 0.9, where 1 is the maximum;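 further: cell viability via live-cell protease substrate cleaved to fluorescent probe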). In a few lines: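 Fluorescent protease-substrate viability readout after 24 h exposure of VM7Luc4E2 cells to conditioned medium. Chemicals (0.002–200 uM) first sat 2 h over alginate-water beads, no S9. Data fitted bidirectionally, loss of signal meaning viability loss.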

Experiment [7] can be described thus: CCTE_Shafer_MEA_dev_firing_rate_mean: CCTE's Neural Network Formation Assay for Mean Firing Rate, Shafer Lab (AID 2284031).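 On AC50: curve fitted for loss of firing so AC50 reflects decreased mean firing rate.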 In a few lines:
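Primary rat cortical neurons on 48-well, 16-electrode MEAs (PEI-coated, laminin at plating), exposed from day 0 with compound renewed at DIV 5 and 9. Spikes recorded DIV 5, 7, 9, 12; well-mean firing rate collapsed to trapezoidal AUC, loss-of-signal vs DMSO.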

Experiment [8] can be described thus: CCTE_Shafer_MEA_dev_per_burst_spike_percent: CCTE's Neural Network Formation Assay for Percent of Spikes in a Burst, Shafer Lab (AID 2284032).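 On AC50: fitted as a decrease in burst spike percentage below DMSO baseline.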 In a few lines: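 Rat primary cortical neurons on 16-electrode MEA wells, dosed from plating day 0 for 12 days with renewal on DIV 5 and 9; spikes-in-bursts percentage averaged over bursting electrodes, collapsed as AUC across days 5, 7, 9, 12; loss direction versus DMSO.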

The nature of experiment [9]: CCTE_Shafer_MEA_dev_active_electrodes_number: CCTE's Neural Network Formation Assay for Number of Active Electrodes, Shafer Lab (AID 2284040; active means hit-call score of the fitted dose curve at least 0.9, where 1 is the maximum;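 on AC50: potency for loss of active electrodes versus DMSO so lower counts are hits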). The essentials: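 Rat cortical primary cultures, 1.5 x 10^5 cells/well, PEI-coated MEA, laminin drop. Continuous exposure DIV 0–12; full media/compound change DIV 5, 9. Readout: electrodes with mean firing ≥5 spikes/min; AUC across days; loss vs DMSO.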

Experiment [10] is described as follows: CCTE_Shafer_MEA_dev_burst_rate: CCTE's Neural Network Formation Assay for Burst Rate, Shafer Lab (AID 2284042).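 On AC50: potency for loss of burst rate below DMSO control.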 The essentials: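 Exposure ran continuously over 12 days of network development in rat cortical cultures, with compound refreshed during full media changes on DIV 5 and 9. Single-electrode bursts per recording time, well-mean over active electrodes, trapezoidal AUC across days 5–12, fitted downward relative to DMSO.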

A short description of experiment [11]: CCTE_Shafer_MEA_dev_bursting_electrodes_number: CCTE's Neural Network Formation Assay for Number of Bursting Electrodes, Shafer Lab (AID 2284043; active means hit-call score of the fitted dose curve at least 0.9, where 1 is the maximum;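 on AC50: potency is for loss of bursting electrodes relative to DMSO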). In a few lines:
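Read-out is the per-well number of electrodes bursting at least once every 2 minutes, recorded on days 5, 7, 9 and 12 and collapsed by trapezoidal area under the curve. Cultures were primary rat cortical neurons on MEA plates, treated continuously from plating.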

Experiment [12] is described as follows: CCTE_Shafer_MEA_dev_per_burst_interspike_interval: CCTE's Neural Network Formation Assay for Burst Interspike Interval, Shafer Lab (AID 2284044).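 Further: mean spike spacing inside bursts as AUC over recordings on days 5 7 9 12.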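 On AC50: potency for a decrease of within-burst interspike interval below DMSO level.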 The essentials: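 Neurons from rat cortex plated onto PEI-coated MEA wells with laminin […] at 1.5 x 10^5 cells/well, then treated from day 0. Media and compound fully replaced on DIV 5 and 9. Extracellular spontaneous firing recorded four times; interspike interval per burst summarised as AUC.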

A short description of experiment [13]: CCTE_Shafer_MEA_dev_burst_duration_mean: CCTE's Neural Network Formation Assay for Mean Burst Duration, Shafer Lab (AID 2284045).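 On AC50: curve fitted for loss meaning shorter burst duration than DMSO.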 In a few lines:
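Read-out: average first-to-last-spike interval within single-electrode bursts, averaged over bursting electrodes per well, then summarised as area under the curve across days 5, 7, 9 and 12. Developing rat cortical networks were exposed from day 0.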

The nature of experiment [14]: CCTE_Shafer_MEA_dev_interburst_interval_mean: CCTE's Neural Network Formation Assay for Mean Interburst Interval, Shafer Lab (AID 2284046).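 Further: well-mean interburst interval of bursting electrodes as AUC over four recording days; curve fitted for decrease in interburst interval relative to DMSO.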 The essentials:
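Primary rat cortical neurons on PEI-coated 48-well MEA plates (laminin added with cells at plating) (16 electrodes/well), exposed from plating day 0 with renewal at DIV 5 and 9. Mean inter-burst interval averaged over bursting electrodes, AUC across days 5, 7, 9, 12; DMSO baseline.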

Experiment [15] in a line: CCTE_Shafer_MEA_dev_inter_network_spike_interval_mean: CCTE's Neural Network Formation Assay for Mean Inter-network Spike Interval, Shafer Lab (AID 2284047).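 On AC50: potency for a decrease in mean inter-network spike interval below DMSO.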 The essentials:
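Mean time between consecutive network-spike peaks, recorded extracellularly (adaptive spike detection) on DIV 5, 7, 9 and 12, summarized as trapezoidal AUC. Rat cortical cultures on MEAs dosed continuously days 0–12, re-dosed at feeds; loss-of-signal fit relative to DMSO.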

Experiment [16] is described as follows: CCTE_Shafer_MEA_dev_network_spike_number: CCTE's Neural Network Formation Assay for Number of Network Spikes, Shafer Lab (AID 2284048).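 Further: synchronized bursts across electrodes counted on days 5 7 9 12 and integrated as AUC.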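 On AC50: fit as a loss of signal meaning fewer network spikes than DMSO.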 The essentials: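 Developing networks of primary rat cortical neurons are treated over 12 days starting at plating, with media and compound fully replaced on DIV 5 and 9. Network spike counts from four recording days are integrated as trapezoidal AUC.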

For experiment [17], the target named is Estrogen receptor (Homo sapiens) (UniProt P03372). Kind of experiment: CCTE_Deisenroth_AIME_384WELL_LUC_Active: CCTE's 384-well Estrogen Receptor Transactivation Assay with AIME metabolic competence (ERTA luciferase; metabolism positive), Deisenroth Lab (AID 2284030; active means hit-call score of the fitted dose curve at least 0.9, where 1 is the maximum). In a few lines:
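AIME metabolism-positive mode: chemicals 0.002 - 200 uM, 2 h with alginate-bound PB/BNF-induced rat S9 → medium to VM7Luc4E2 ERTA, 24 h → luciferase. Positive fit vs 17beta-estradiol; n=4 typical.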

For experiment [18] the target is unchanged. Kind of experiment: CCTE_Deisenroth_AIME_384WELL_LUC_Inactive: CCTE's 384-well Estrogen Receptor Transactivation Assay without AIME metabolic competence (ERTA luciferase; metabolism negative), Deisenroth Lab (AID 2284038; active means hit-call score of the fitted dose curve at least 0.9, where 1 is the maximum;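 further: VM7Luc4E2 breast cells given medium preincubated 2 h with S9-free microspheres; hits raise estrogen receptor luciferase signal so potencies reflect agonists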). In a few lines: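 Chemicals (10-point series, 0.002 - 200 uM) were incubated 2 hours with alginate-water microsphere lids lacking S9, then the conditioned medium was transferred to VM7Luc4E2 breast cells for 24 hour. Luciferase induction was read by bioluminescence, fitted upward relative to 17beta-estradiol.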

For experiment [19] the target is unchanged. Nature of the experiment: CCTE_Deisenroth_AIME_384WELL_LUC_Shift: CCTE's 384-well Estrogen Receptor Transactivation Assay with AIME metabolic competence data shift (ERTA luciferase; difference in metabolism positive and negative), Deisenroth Lab (AID 2284041).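 Further: shift is response with S9 minus without S9 so positive means metabolism raised ER signal.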 The essentials: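 Test chemicals (0.002–200 uM, 10-point) were pre-incubated 2 h with alginate microspheres containing phenobarbital/beta-naphthoflavone-induced male Sprague Dawley rat liver S9 or water, then medium was transferred to VM7Luc4E2 cells for 24 h luciferase readout; shift = S9-positive minus S9-negative normalized response.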

Estrogen receptor (Homo sapiens), sequence (P03372 whole entry, looked up): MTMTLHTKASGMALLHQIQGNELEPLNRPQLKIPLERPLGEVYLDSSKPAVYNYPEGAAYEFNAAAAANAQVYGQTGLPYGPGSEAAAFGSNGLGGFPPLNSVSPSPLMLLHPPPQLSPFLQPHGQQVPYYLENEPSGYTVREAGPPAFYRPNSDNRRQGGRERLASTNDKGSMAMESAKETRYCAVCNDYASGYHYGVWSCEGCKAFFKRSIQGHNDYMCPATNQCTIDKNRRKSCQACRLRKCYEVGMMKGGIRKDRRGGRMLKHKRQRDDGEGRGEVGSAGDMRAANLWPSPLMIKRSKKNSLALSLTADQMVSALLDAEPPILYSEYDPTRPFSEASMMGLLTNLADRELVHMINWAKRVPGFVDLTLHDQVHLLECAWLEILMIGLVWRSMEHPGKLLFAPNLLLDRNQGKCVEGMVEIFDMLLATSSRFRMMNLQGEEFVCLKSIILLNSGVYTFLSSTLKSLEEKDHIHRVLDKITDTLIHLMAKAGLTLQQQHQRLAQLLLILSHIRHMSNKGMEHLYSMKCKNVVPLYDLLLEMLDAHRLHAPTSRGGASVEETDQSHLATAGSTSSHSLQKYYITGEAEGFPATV

Turning to `ClCCOCCCl`, the molecule was called inactive in experiment [1], in [2], in [3], in [4], in experiment [5] and in [6].

As for `CCN(CC)CCO`, the outcome in experiment [1], in experiment [2], in experiment [3] and in [4] was inactive.

Usually AC50 stands for the concentration giving half of the maximal activity seen. Regarding `Clc1ccc(C(c2ccc(Cl)cc2)C(Cl)(Cl)Cl)cc1`, the concentration at half-maximal activity (AC50) is 4.24 µM (active) in experiment [1]; 10.6 µM (active) in experiment [4]; 7.7 µM (active) and 10.1 µM (active) in experiment [7]; 3.45 µM (active) and 6.66 µM (active) in experiment [8]; 160 µM (active) in [6]; 4.02 µM (active) and 7.34 µM (active) in [9]. Further, the AC50 is 7.69 µM (active) and 6.09 µM (active) in experiment [10]; 3.96 µM (active) and 6.35 µM (active) in experiment [11]; 7.74 µM (active) and 9.33 µM (active) in experiment [12]; 7.67 µM (active) and 9 µM (active) in [14]; 2.58 µM (active) and 2.86 µM (active) in [16]. The result in experiment [2], in [3], in experiment [5], in experiment [13] and in experiment [15] was inactive.

On to `O=P(OCCCl)(OCCCl)OCCCl`, for which the call in experiment [1], in experiment [2], in experiment [3], in experiment [4], in experiment [7] and in experiment [8] was inactive. In addition, the molecule was classed as inactive in experiment [9], in experiment [10], in [11], in [12], in experiment [13] and in [14]. Besides, the outcome in [15] and in experiment [16] was inactive.

For `O=C(Oc1ccc(Br)cc1)N1CCN2CCC1CC2`, the outcome in [1], in experiment [2], in experiment [3], in experiment [4], in [17] and in experiment [18] was inactive. The result in experiment [19] was inactive.

As to `CCC(C)c1ccc(O)cc1` (centres undefined), the AC50 in [1] was 33.9 µM (active); in experiment [3], 30.5 µM (active); in experiment [4], 30.5 µM (active). In experiment [2], the result was inactive.

With `CCCCCOC(=O)c1ccccc1C(=O)OCCCCC`, the concentration at half-maximal activity (AC50) is 26.4 µM (active) in [1], 2.82 µM (active) in [3], 12.4 µM (active) in experiment [4] and 19.8 µM (active) in experiment [6]. Further, the call in experiment [2], in experiment [17], in [5], in experiment [18] and in experiment [19] was inactive.

On to `ClC1=C(Cl)C2(Cl)C3C(Cl)C=CC3C1(Cl)C2(Cl)Cl` (centres undefined), for which the call in experiment [1], in experiment [3], in [4], in experiment [12], in [13] and in experiment [15] was inactive. Moreover, the molecule was classed as inactive in experiment [16]. The half-maximal activity concentration (AC50) in [2] was 4.37 µM (active); in experiment [7], 4.54 µM (active); in experiment [8], 4.18 µM (active); in experiment [9], 4.27 µM (active); in experiment [10] it was 2.74 µM (active); in experiment [11], 2.35 µM (active). The AC50 in experiment [14] was 2.32 µM (active).

As to `CCC[CH2][Sn]([Cl])([CH2]CCC)[CH2]CCC`, the AC50 in [1] was 0.243 µM (active); in experiment [2], 16.8 nM (active) and 54 nM (active); in experiment [3], 0.463 µM (active); in [4], 237 nM (active) and 322 nM (active); in experiment [7], 0.00892 µM (active); in experiment [8] it was 0.0758 µM (active). For the same molecule, the half-maximal activity concentration (AC50) was 0.0428 µM (active) in [9]; 0.043 µM (active) in experiment [10]; 0.0406 µM (active) in experiment [11]; 39.2 nM (active) in experiment [12]; 0.0302 µM (active) in experiment [13]; 0.0762 µM (active) in experiment [14]. In addition, the AC50 in experiment [15] is 0.0769 µM (active); in [16], 56.5 nM (active). The outcome in experiment [1] and in experiment [3] was inactive.

Turning to `Clc1ccc(C(c2ccc(Cl)cc2)C(Cl)Cl)cc1`, the half-maximal activity concentration (AC50) in experiment [1] was 7.42 µM (active); in experiment [3], 11.4 µM (active); in experiment [4], 4.76 µM (active); in [7], 8.59 µM (active); in experiment [8], 4.86 µM (active); in [9] it was 4.66 µM (active). Besides, the AC50 in experiment [10] is 8.68 µM (active); in experiment [11] it was 6.19 µM (active); in experiment [12], 8240 nM (active); in experiment [14], 8.61 µM (active); in [16], 1980 nM (active). The molecule was called inactive in experiment [2], in experiment [13] and in experiment [15].
